Data on 97 compounds can be found in PubChem BioAssay AID680 (PCMD, 2007).

A word on the inhibition: it is the drop in the measured response relative to a control, in per cent.

About 120 (0.19%) of roughly 62,000 compounds were called active. Cut-off read from the data, not from the text of the source: active = inhibition above about 20% (passing the limit was not always enough); inactive = the rest. The full list was thinned out, with actives kept by preference.

This experiment deals with Coagulation factor XI (Homo sapiens) (UniProt P03951). As to the kind of experiment: human factor XIa inhibition by mixtures – biochemical, 10-compound mixtures, primary screen (AID 680).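 Note: each value is inhibition by a whole ten-compound pool holding the compound; 0% = enzyme with no mixture and 100% = wells lacking enzyme.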 As to conditions: purified FXIa, fluorogenic substrate, pooled mixtures; at 5 µM; stronger effect = higher value.
Sequence of Coagulation factor XI (Homo sapiens) (P03951 19-387 limits assumed): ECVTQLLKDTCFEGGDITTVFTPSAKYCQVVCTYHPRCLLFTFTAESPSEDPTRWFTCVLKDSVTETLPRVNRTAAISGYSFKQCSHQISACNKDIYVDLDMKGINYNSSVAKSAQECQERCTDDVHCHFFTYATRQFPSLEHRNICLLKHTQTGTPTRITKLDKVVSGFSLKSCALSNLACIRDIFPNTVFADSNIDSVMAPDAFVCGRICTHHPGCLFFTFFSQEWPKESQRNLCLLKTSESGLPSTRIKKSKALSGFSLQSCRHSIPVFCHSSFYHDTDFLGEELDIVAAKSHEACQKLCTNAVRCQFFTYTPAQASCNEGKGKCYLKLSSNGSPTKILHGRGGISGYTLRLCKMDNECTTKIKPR
Sequence of Coagulation factor XI (Homo sapiens) (P03951 388-625 limits assumed): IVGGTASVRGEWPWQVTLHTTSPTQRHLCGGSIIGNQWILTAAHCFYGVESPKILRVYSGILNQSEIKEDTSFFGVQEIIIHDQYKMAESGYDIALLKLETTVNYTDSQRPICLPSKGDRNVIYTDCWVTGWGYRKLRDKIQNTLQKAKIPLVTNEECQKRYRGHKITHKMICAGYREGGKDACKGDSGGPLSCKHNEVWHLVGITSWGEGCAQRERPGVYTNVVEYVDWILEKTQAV
Regarding `CCC(=NC1CC(C)(C)NC(C)(C)C1)C1=C(O)CC(C)(C)CC1=O`, the inhibition is -8.62% (inactive).
In the case of `O=C(Nc1ccn(Cc2ccc(F)cc2)n1)c1ccncc1` it was 1.2% (inactive); in that of `COc1ccc(C)cc1NC(=O)CSc1nc(SC)ns1`, 6.14% (inactive).
With `COc1cccc(Nc2ncccc2C(=O)O)c1` the figure was 5.89% (inactive).
Consider `O=C(Nc1nnc(CCc2ccccc2)s1)C1CCCO1` (configuration not stated), for which the inhibition was 21.3% (active).
For the compound `CCNc1nc(NCC)nc(N(C)n2cnnc2)n1`, the inhibition is -3.07% (inactive).
Take `O=C1OC(NC(=O)c2ccccc2)C(N2CCOCC2)=C1Cl` (configuration not stated): the inhibition was 1.5% (inactive).
With `Cc1sc2c(c1C)c(=O)n(-c1ccccc1)c1nncn21` the figure was 0.14% (inactive).
As to `CCN(c1ccccc1)S(=O)(=O)c1ccc(N)cc1`, the inhibition was 0.065% (inactive).
With `C=CCn1c(SCc2nnc(-c3ccccc3)o2)nnc1C(O)c1ccccc1` (configuration not stated) the figure was -17.4% (inactive).
For `CCCc1nc(N)nc2c1C(=O)CC(C)(C)C2`, the inhibition is -0.555% (inactive).
With `Cc1cc(NC(=O)CN2CCCCC2C)nc2c1c(=O)oc1ccccc12` (configuration not stated) the figure was 11.6% (inactive).
`N#CCCn1ncc2ccccc21`: the inhibition was -0.96% (inactive).
As for `Cc1cc(C)cc(N(CC(=O)NCC2CCCO2)S(=O)(=O)c2c(C)noc2C)c1` (configuration not stated), the inhibition was 12.7% (inactive).
In the case of `O=C(CSc1nnc2scc(-c3ccc(F)cc3)n12)NCc1ccco1` it was 2.54% (inactive).
With `CC(C)CCNC(=O)CCNS(=O)(=O)c1ccc(Cl)cc1` the figure was 6.13% (inactive); with `CCN1C(=O)/C(=C2\SC(N3CCCCC3)=NC2=O)c2ccccc21`, -7.47% (inactive).
Take `COc1ccccc1Cn1c(=S)[nH]c2cc(C(=O)N3CCN(C)CC3)ccc2c1=O`: the inhibition was 5.3% (inactive).
In the case of `COc1cccc2c(=O)n(CC(=O)N3CCCCCC3)ccc12` it was -15.3% (inactive); in that of `O=C(CS(=O)(=O)c1cn(Cc2ccc(Cl)cc2)c2ccccc12)N1CCOCC1`, -16.2% (inactive).
With `CC(C)c1ccc(NC(=O)NC2CCCCC2)cc1` the figure was -11.2% (inactive).
Regarding `CCSc1nc2c(c(=O)[nH]1)C(c1cccnc1)C(C(=O)OC(C)C)=C(C)N2` (configuration not stated), the inhibition is 7.07% (inactive).
As to `CN(CCCC(=O)Nc1nccs1)S(=O)(=O)c1ccc(Cl)cc1`, the inhibition was 2.62% (inactive).
In the case of `Cc1nc2nc[nH]n2c(=O)c1NC(=O)c1cccc(OCC(C)C)c1` it was 8.27% (inactive).
On to `COc1cccc(-n2cc3c(c2-c2ccccc2)c(=O)n(C)c(=O)n3C)c1`, for which the inhibition is 3.95% (inactive).
In the case of `CCOCCOC(=O)C1=C(C)N(C)C(=O)NC1c1ccccc1F` (configuration not stated), the inhibition was 5% (inactive).
With `CCOc1ccc(/C(O)=C2/C(=O)C(=O)N(Cc3cccnc3)C2c2ccc(N(C)C)cc2)c(C)c1` (configuration not stated) the figure was -2.04% (inactive); with `COc1ccc(CCNS(=O)(=O)c2ccc(C(=O)NCc3ccco3)cc2)cc1OC`, 2.31% (inactive).
Regarding `Cc1ccc2nc(NCCCNC(=O)c3cnccn3)c(C#N)cc2c1`, the inhibition is -0.515% (inactive).
In the case of `Cc1nonc1OCCn1nnnc1N` it was -1.41% (inactive); in that of `N#Cc1nc(Cc2cccc3ccccc23)oc1NCc1ccc2c(c1)OCO2`, 3.7% (inactive).
In the case of `O=C(CC1(O)C(=O)N(CN2CCOCC2)c2ccccc21)c1ccccc1` (configuration not stated) it was 4.51% (inactive).
With `CCNC(=O)CCc1nc(-c2ccc(C(C)(C)C)cc2)no1` the figure was -1.14% (inactive); with `O=C(CSC1=Nc2ccccc2C2=NC(c3ccccc3)C(=O)N12)NCC1CCCO1` (configuration not stated), 2.26% (inactive).
`CCOC(=O)c1cc2sccc2n1Cc1ccc(C#N)cc1`: the inhibition was 0.72% (inactive).
Consider `O=C(Cn1nnc(-c2ccc(CN3CCOCC3)cc2)n1)NC1CCCCC1`, for which the inhibition was 4.01% (inactive).
In the case of `CCC(=O)c1cc2c(cc1NC(=O)c1cccs1)OCCO2`, the inhibition is 1.74% (inactive).
With `Cc1oc(-c2cccc(Cl)c2)[n+]([O-])c1C` the figure was 1.39% (inactive); with `CC1(C)Oc2ccc(C(=O)N3CCOCC3)cc2N(CC(=O)Nc2ccccc2)C1=O`, 7.31% (inactive).
Turning to `NC(=O)COc1ccc2c3c(c(=O)oc2c1)CCCCC3`, the inhibition is -3.05% (inactive).
On to `CSc1ccc(S(=O)(=O)NCc2ccc(Cl)cc2)cc1`, for which the inhibition is 7.5% (inactive).
In the case of `CC1CCN(c2nc3c(c(=O)[nH]c(=O)n3C)n2CCCc2ccccc2)CC1` it was -1.49% (inactive); in that of `O=C(CSc1nnc(-c2ccco2)n1Cc1ccccc1)NC(=O)NCc1ccco1`, 2.1% (inactive).
In the case of `CC1COC2C(O1)N(S(C)(=O)=O)CCN2S(C)(=O)=O` (configuration not stated) it was 1.71% (inactive).
In the case of `CCn1cc(C(=O)NCC2CCCO2)c(=O)c2cc(S(=O)(=O)N3CCCCC3)ccc21` (configuration not stated) it was 2.28% (inactive); in that of `C[N+](C)(C)CCOP(=O)([O-])OC[C@H](O)CO`, 4.21% (inactive).
As for `O=C(OC(C(=O)NC1CCCC1)c1ccc(F)cc1)c1ccno1` (configuration not stated), the inhibition was 7.23% (inactive).
Consider `O=C(c1cccc(C(=O)N2CCN(c3ccc(F)cc3)CC2)c1)N1CCN(c2ccc(F)cc2)CC1`, for which the inhibition is 0.53% (inactive).
In the case of `COC(=O)c1ccc(CN(c2ccccc2OC)S(=O)(=O)c2cccs2)o1`, the inhibition was -7.66% (inactive).
In the case of `O=C1CC2(CCCCC2)Oc2ccc(OCC(=O)N3CCOCC3)cc21` it was 4.52% (inactive).
With `Cc1cccc(NC(=O)CSC(N)=O)c1C` the figure was 4.87% (inactive).
With `CCOC(=O)C1CCN(C(=O)COc2cc(C)c(Br)c(C)c2)CC1` the figure was -1.91% (inactive); with `CC(C)(C)c1ccc(C(=O)NCCC(=O)NCc2ccco2)cc1`, 3.48% (inactive); with `CCc1c(C)nc2ncnn2c1N1CCC(C(=O)NCc2ccc3c(c2)OCO3)CC1`, 8.05% (inactive).
For the compound `O=C(NCc1ccc2c(c1)OCO2)c1cc2c(s1)CS(=O)(=O)C2`, the inhibition was 1.71% (inactive).
As to `O=C(c1ccccc1)c1ccc2nc(N3CCCCC3)c3nncn3c2c1`, the inhibition was 5.07% (inactive).
For `COc1ccc(C2N=C(N)N=C(N)N2c2ccccc2)cc1OC` (configuration not stated), the inhibition was 1.53% (inactive).
In the case of `N#CC(C(N)=O)=C1CCC2(CC1)OCCCCO2` it was 4.44% (inactive); in that of `Cc1cccc(Cn2c(N3CCN(c4ccccc4)CC3)nc3c2c(=O)n(C)c(=O)n3C)c1`, -1.79% (inactive); in that of `COc1ccc(-c2nnc(SC(C)C#N)o2)cc1` (configuration not stated), -13.7% (inactive).
Consider `COc1cc(=O)[nH]c(=O)n1C(=O)Cc1ccccc1`, for which the inhibition is 2.34% (inactive).
With `COc1ccc(CCN2C(=O)c3[nH]nc(-c4ccccc4O)c3C2c2ccc(C)cc2)cc1OC` (configuration not stated) the figure was 8.98% (inactive).
In the case of `O=c1c(-c2ccccc2)coc2c(CN3CCOCC3)c(O)ccc12`, the inhibition was -0.725% (inactive).
With `COc1ccc(S(=O)(=O)N2CCCC(C(=O)N3CCN(C)CC3)C2)cc1C` (configuration not stated) the figure was 8.05% (inactive); with `Cc1cccc2c1N(CC(=O)OC(C)C)C(=O)C2=O`, 1.41% (inactive).
`c1ccc2c(CNn3cnnc3)cccc2c1`: the inhibition is 7.96% (inactive).
For the compound `CCCc1[nH]nc2c1C(c1ccc(Br)s1)C(C#N)=C(N)O2` (configuration not stated), the inhibition was 7.01% (inactive).
With `Cc1cn(COC/C=C/c2ccccc2)c(=O)[nH]c1=O`, the inhibition is -1.04% (inactive).
In the case of `CCOC(=O)c1sc(/N=C/Nc2nc(C)c(C(=O)OCC)s2)nc1C` it was 5.51% (inactive); in that of `O=C(O)c1ccc(F)c(S(=O)(=O)Nc2ccccc2)c1`, 7.12% (inactive).
In the case of `C=C(C)COc1ccc(-c2n[nH]c(C)c2-c2ccccc2OC)c(O)c1` it was 21.4% (active); in that of `COc1ccc(Cc2nnnn2CC(=O)O)cc1`, 3.18% (inactive).
`CCn1c(SCCC(C)C)nnc1-c1c[nH]c2ccccc12`: the inhibition was 27.8% (active).
On to `CCOC(=O)c1ccc(-n2c(C)nc3c(cnn3-c3ccccc3C)c2=O)cc1`, for which the inhibition was -0.685% (inactive).
Consider `C=C(C)COc1ccc(-c2n[nH]c(C)c2-c2ccccc2)c(O)c1`, for which the inhibition was 6.11% (inactive).
In the case of `CCOc1ccc(N=C2SC(C(=O)O)CC(=O)N2C)cc1` (configuration not stated) it was -15.5% (inactive); in that of `CN(C)CCCNC(=O)c1ccc2[nH]c3ccccc3c2c1`, 3.52% (inactive); in that of `O=C(CSc1nnc(-c2ccco2)o1)NCC(=O)c1ccccc1`, 10.1% (inactive).
In the case of `CCCCCCC(=O)N(O)C1CC(=O)N(c2ccccc2)C1=O` (configuration not stated) it was 1.64% (inactive); in that of `COc1ccc(Cn2c(=O)sc3ccccc32)cc1OC`, -0.795% (inactive).
In the case of `CCOC(=O)N1CCC(NC(=O)C(C)n2c3ccccc3c3cnn(C)c(=O)c32)CC1` (configuration not stated) it was -52.1% (inactive).
As for `COC(=O)CCNc1ccc2c(c1)OCCO2`, the inhibition is -1.79% (inactive).
With `COc1ccccc1CNC(=O)CCCn1c(=O)c2ccccc2n(CC(=O)NC2CCCC2)c1=O` the figure was 0.555% (inactive).
Consider `Cc1ccc(S(=O)(=O)N2CCCC2C(=O)NCc2ccco2)cc1` (configuration not stated), for which the inhibition was 3.07% (inactive).
Take `Cc1ccc2nc(-c3ccc(SCC(=O)Nc4cc(C)on4)nc3)[nH]c2c1`: the inhibition is -9.14% (inactive).
With `CCOC(=O)NC(C(F)(F)F)(C(F)(F)F)P(=O)(c1ccccc1)c1ccccc1` the figure was 22.6% (active); with `O=C(Cn1cnc2c(cnn2-c2ccc(F)cc2)c1=O)NCCc1ccccc1`, -10.3% (inactive).
In the case of `CC1Cc2ccccc2N1C(=O)Cn1cnc2ccccc2c1=O` (configuration not stated) it was 3.86% (inactive).
In the case of `CCN(CC)CCCNC(=O)c1cc(-c2cccc(Cl)c2)on1` it was 5.02% (inactive); in that of `O=C(Nc1ccccc1)N(Cc1cccnc1)Cc1ccco1`, 9.03% (inactive); in that of `O=C(CSc1nnc(-c2ccncc2)n1C1CCCCC1)Nc1ccccc1`, 8.47% (inactive).
Turning to `CCOC(=O)Nc1ccccc1N1C(=O)c2ccccc2C1=O`, the inhibition is 7.59% (inactive).
In the case of `Cc1cccc(NC(=O)C2CCCN2S(=O)(=O)c2ccc(F)cc2)c1C` (configuration not stated) it was 23.4% (active); in that of `COC(=O)[C@H](Cc1ccccc1)NC(=O)N1CC(C)OC(C)C1` (some centres not stated), -17.5% (inactive); in that of `COc1ccc(CCN2CNc3c(c(=O)n(C)c(=O)n3C)C2)cc1OC`, 10.4% (inactive).
With `CN(Cc1ccccc1)Cc1ccccc1F` the figure was 11% (inactive); with `CCc1ccccc1N(CC(=O)N1CCN(c2ccccc2F)CC1)S(C)(=O)=O`, 9.44% (inactive).
